The source made the active and inactive calls.
Experiments:
[1] = tested on: Human papillomavirus type 1a protein E7 (residues 44-93); assay: HPV1a E7 fragment binders on microarrays, primary screen, biochemical, small-molecule microarray, residues 44-93, 635 nm fluorescence (AID 1108); conditions: small-molecule microarray binding, fluorescence 635 nm; higher = more signal;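 also: E7 fragment applied at 1 µg/mL in TBST for 1 h at 4 C; score combines spot fluorescence with its signal to noise ratio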
[2] = modulators of HCV replicon luciferase signal, primary screen, HCV replication inhibitor project, Huh7 cells, luciferase reporter (AID 1109); conditions: 48 h, higher = more signal;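 also: huh7 hepatoma cells harbouring a luciferase neomycin HCV replicon reporter; luciferase luminescence as measure of HCV replicon replication; test concentration not given here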
[3] = biological target: Left-right determination factor 2 (Homo sapiens) (UniProt O00292); assay: LEFTY2 binders on small-molecule microarrays, primary screen, biochemical, small-molecule microarray, 635 nm fluorescence scan (AID 1110); conditions: LEFTY2 binding, higher = more signal
[4] = biological target: Calmodulin-1 (Homo sapiens) (UniProt P0DP23); assay: CALM1 binders on microarrays, EGTA buffer, profiling panel, biochemical, small-molecule microarray, Cy5-labelled CALM1 (AID 1111); conditions: Cy5-CALM1 binding fluorescence, higher = more signal;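 also: labelled calmodulin applied in Tris saline Tween buffer holding calcium plus EGTA and DTT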
[5] = biological target: Calmodulin-1 (Homo sapiens) (UniProt P0DP23); assay: calcium-bound CALM1 binders on microarrays, profiling panel, artefact control for SMM control-protein annotation, biochemical, small-molecule microarray, Cy5-labelled CALM1, plus calcium (AID 1112); conditions: Cy5-CALM1 binding fluorescence, higher = more signal;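 also: score merges spot fluorescence with signal to noise from triplicate slides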
[6] = small-molecule microarray binders of probe aWnt5a, primary screen, biochemical, biotinylated probe, 635/667 nm fluorescence (AID 1113); conditions: higher = more signal;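 also: score merges 667 nm fluorescence intensity with signal-to-noise per printed feature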
[7] = small-molecule microarray binders of probe aShh, primary screen, biochemical, biotinylated probe, 635/667 nm fluorescence (AID 1114); conditions: higher = more signal;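 also: probe is biotin-labelled aShh protein from a stem cell growth factor screen; measures binding of labelled protein to compounds printed on the slide; score merges feature fluorescence at 667 nm with signal-to-noise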
[8] = small-molecule microarray binders of probe aNog, primary screen, biochemical, biotinylated probe, 635/667 nm fluorescence (AID 1115); conditions: higher = more signal;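 also: probe is biotinylated aNog protein used at 0.15 µg/mL for 1 h at 4 C; z-score combines 667 nm fluorescence of each spot with its signal to noise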
[9] = biological target: Torsin-1A-interacting protein 1 (Homo sapiens) (UniProt Q5JTV8); assay: LAP1 binders from COS7 cell lysate, primary screen, small-molecule microarray, 635/667 nm fluorescence (AID 1116); conditions: COS7-hLAP1 lysate binding, 635 nm fluorescence, higher = more signal
[10] = biological target: Alpha-bungarotoxin (Bungarus multicinctus) (UniProt P60615); assay: alpha-bungarotoxin binders on microarray, profiling panel, artefact control for SMM control protein annotation, biochemical, small-molecule microarray, Alexa647 label, 635/667 nm fluorescence (AID 1117); conditions: alpha-BTX-A647 binding fluorescence, higher = more signal
Albumin (Bos taurus) = Albumin (Bos taurus) (UniProt P02769); assay: bovine serum albumin binders on microarray, profiling panel, artefact control for SMM control protein annotation, biochemical, small-molecule microarray, Alexa647 label, 635/667 nm fluorescence (AID 1118); conditions: BSA-A647 binding, fluorescence 635 nm, higher = more signal;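 also: score merges 667 nm emission intensity and signal-to-noise per printed compound spot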
[11] = small-molecule microarray binders of probe aXIP, primary screen, biochemical, NeuroSMM set, 635/667 nm fluorescence (AID 1119); conditions: higher = more signal, called active from +8 up or from −8 down;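 also: probe is the protein aXip251-270 applied at 1 µg/mL to compound-printed slides; binding of probe to printed compounds measured as 667 nm fluorescence plus signal to noise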
[12] = small-molecule binders of probe aNOTCH3, primary screen, biochemical, small-molecule microarray, 635/667 nm fluorescence (AID 1120); conditions: higher = more signal;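 also: probe is a biotin-tagged antibody raised against NOTCH3 rather than NOTCH3 protein; score merges spot fluorescence near 667 nm with spot signal to noise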
[13] = small-molecule binders of probe aNOTCH2, primary screen, biochemical, small-molecule microarray, 635/667 nm fluorescence (AID 1121); conditions: higher = more signal;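 also: score merges feature fluorescence read at 667 nm with its signal to noise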
[14] = biological target: Carbonic anhydrase 2 (Homo sapiens) (UniProt P00918); assay: CAII small-molecule binders, profiling panel, biochemical, small-molecule microarray, Alexa647-labelled CAII (AID 1122); conditions: CAII-A647 binding fluorescence, higher = more signal
[15] = COS7 lysate on small-molecule microarray, probe aHis, 635 nm (AID 1123); conditions: COS7 cell lysate, fluorescence, higher = more signal;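 also: z-score combines 667nm fluorescence intensity with signal-to-noise per printed compound spot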
[16] = compound binding in COS7 lysate, probe aLAP1, primary screen, cell lysate, small-molecule microarray (AID 1124); conditions: probe aLAP1, fluorescence, higher = more signal;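 also: lysate comes from COS7 cells expressing LAP1 and is applied at 0.3 µg/mL; score merges spot fluorescence near 667 nm with signal-to-noise over triplicate slides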
Sam68 (KHDRBS1) = assay: Sam68 small-molecule binders, primary screen, biochemical, small-molecule microarray, 635 nm fluorescence (AID 1125); conditions: small-molecule microarray binding, higher = more signal;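 also: score merges 667 nm channel intensity with signal to noise over triplicate slides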
[17] = tested on: Chordin-like protein 2 (CHRDL2); assay: CHRDL2 small-molecule binders, primary screen, biochemical, small-molecule microarray, 635 nm fluorescence (AID 1126); conditions: small-molecule microarray binding, fluorescence 635 nm; higher = more signal;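 also: printed compound slides probed with Chrdl2 protein at 4 µg/mL for 1 h at 4 C; score merges 667 nm emission intensity with signal to noise over three replicate slides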
[18] = biological target: Concanavalin-A (Canavalia ensiformis) (UniProt P02866); assay: ConA small-molecule binders, primary screen, artefact control for SMM control protein annotation, biochemical, small-molecule microarray, Alexa647 label, 635 nm (AID 1127); conditions: ConA-A647 binding fluorescence, higher = more signal;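 also: z combines 667 nm emission intensity with signal-to-noise across three replicate slides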
Concanavalin-A (Canavalia ensiformis), sequence (P02866 whole entry, looked up): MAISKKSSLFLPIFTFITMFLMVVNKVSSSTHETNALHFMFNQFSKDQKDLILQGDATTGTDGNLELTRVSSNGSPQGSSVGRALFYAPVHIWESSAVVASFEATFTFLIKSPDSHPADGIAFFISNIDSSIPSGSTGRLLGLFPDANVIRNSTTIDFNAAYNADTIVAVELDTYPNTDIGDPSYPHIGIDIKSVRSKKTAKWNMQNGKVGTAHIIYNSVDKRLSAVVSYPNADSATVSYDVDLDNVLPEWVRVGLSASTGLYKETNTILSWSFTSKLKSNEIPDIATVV

Torsin-1A-interacting protein 1 (Homo sapiens), sequence (Q5JTV8 whole entry, looked up): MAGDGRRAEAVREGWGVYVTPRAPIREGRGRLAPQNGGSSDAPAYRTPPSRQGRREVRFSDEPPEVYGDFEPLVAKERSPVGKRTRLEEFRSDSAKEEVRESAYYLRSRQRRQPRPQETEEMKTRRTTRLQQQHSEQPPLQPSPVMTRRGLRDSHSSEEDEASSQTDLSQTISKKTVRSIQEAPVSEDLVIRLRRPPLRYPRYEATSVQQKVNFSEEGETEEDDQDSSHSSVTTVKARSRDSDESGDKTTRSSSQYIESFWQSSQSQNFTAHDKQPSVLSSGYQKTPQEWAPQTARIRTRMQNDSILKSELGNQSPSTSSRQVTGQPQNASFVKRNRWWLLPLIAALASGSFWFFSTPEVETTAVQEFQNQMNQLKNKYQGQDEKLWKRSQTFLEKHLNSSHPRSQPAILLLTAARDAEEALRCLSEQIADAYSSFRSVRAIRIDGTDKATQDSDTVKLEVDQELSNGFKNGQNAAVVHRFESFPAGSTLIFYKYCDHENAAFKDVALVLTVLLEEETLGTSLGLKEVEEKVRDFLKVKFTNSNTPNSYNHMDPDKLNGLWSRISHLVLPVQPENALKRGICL
Albumin (Bos taurus), sequence (P02769 whole entry, looked up): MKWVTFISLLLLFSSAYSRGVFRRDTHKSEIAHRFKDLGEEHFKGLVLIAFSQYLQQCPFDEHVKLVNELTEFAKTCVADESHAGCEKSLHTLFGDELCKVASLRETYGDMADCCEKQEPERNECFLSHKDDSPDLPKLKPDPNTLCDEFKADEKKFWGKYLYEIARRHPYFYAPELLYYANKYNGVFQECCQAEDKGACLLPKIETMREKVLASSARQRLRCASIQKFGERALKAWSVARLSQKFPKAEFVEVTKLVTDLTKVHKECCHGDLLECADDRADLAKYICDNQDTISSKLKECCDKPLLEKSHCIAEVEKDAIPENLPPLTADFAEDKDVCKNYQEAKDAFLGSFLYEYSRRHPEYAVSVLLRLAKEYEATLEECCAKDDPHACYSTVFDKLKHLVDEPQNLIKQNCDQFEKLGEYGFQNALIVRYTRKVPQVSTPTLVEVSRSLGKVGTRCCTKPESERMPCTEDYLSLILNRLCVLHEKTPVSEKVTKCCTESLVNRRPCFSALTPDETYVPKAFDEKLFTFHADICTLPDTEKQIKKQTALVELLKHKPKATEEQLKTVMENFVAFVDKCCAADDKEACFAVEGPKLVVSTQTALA
Alpha-bungarotoxin (Bungarus multicinctus), sequence (P60615 whole entry, looked up): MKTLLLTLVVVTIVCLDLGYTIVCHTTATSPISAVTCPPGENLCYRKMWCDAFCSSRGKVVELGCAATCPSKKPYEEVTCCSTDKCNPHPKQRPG
Left-right determination factor 2 (Homo sapiens), sequence (O00292 whole entry, looked up): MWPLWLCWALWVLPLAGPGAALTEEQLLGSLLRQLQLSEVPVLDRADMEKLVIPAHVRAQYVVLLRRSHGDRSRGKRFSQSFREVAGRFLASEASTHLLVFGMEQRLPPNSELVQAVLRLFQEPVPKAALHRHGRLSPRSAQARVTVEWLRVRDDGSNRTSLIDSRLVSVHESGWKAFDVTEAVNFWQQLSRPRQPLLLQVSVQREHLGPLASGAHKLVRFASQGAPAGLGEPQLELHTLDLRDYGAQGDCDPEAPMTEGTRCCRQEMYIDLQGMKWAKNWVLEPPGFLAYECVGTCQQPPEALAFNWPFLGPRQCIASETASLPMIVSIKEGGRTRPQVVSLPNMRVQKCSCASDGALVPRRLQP

| SMILES | composite z-score [1] | z-score [2] | composite z-score [3] | composite z-score [4] | composite z-score [5] | composite z-score [6] | composite z-score [7] | composite z-score [8] | composite z-score [9] | composite z-score [10] | composite z-score (Albumin (Bos taurus)) | composite Z-score [11] | composite z-score [12] | composite z-score [13] | composite z-score [14] | composite z-score [15] | composite z-score [16] | composite z-score (Sam68 (KHDRBS1)) | composite z-score [17] | composite z-score [18] |
| --- | --- | --- | --- | --- | --- | --- | --- | --- | --- | --- | --- | --- | --- | --- | --- | --- | --- | --- | --- | --- |
| CN(C)CCCC[C@@H]1NC(=O)[C@@H]2C[C@H](C(=O)NCCCCCCN)[C@H](c3ccc(O)cc3)N2C1=O | 1.42 | -0.379 | 0.984 | 0.98 | 1.02 | 0.178 | 0.584 | -0.172 | 1.7 | 0.629 | -0.254 | 0.142 (inactive) | 0.575 | 0.271 | 0.674 | 1.81 | 0.821 | 1.31 | 0.808 | 0.616 |
| CS(=O)(=O)CCOC(=O)C1=CC(c2ccc(CO)cc2)=CC(c2cccs2)N(Cc2cccc(OC(F)(F)F)c2)C=C1C(=O)OCCS(C)(=O)=O (stereo not given) | 0.869 | -2.19 | 0.192 | 1.75 | 0.707 | 0.0044 | -0.102 | -0.475 | 0.796 | 0.904 | 0.735 | -0.0662 (inactive) | 0.152 | -0.0259 | 0.664 | 1.68 | 0.442 | 1.13 | 0.217 | 0.911 |
| CCOC(=O)C[C@H]1[C@H](OC(=O)c2cc3ccccc3oc2=O)[C@@H](NC(=O)c2ccc3ccccc3c2)c2cc(OCCCO)ccc2N1C(=O)c1ccccc1 | 1.39 | -0.593 | 0.129 | -0.0786 | -0.337 | -0.12 | 0.214 | -0.0863 | 0.739 | 0.43 | 0.342 | 0.465 (inactive) | 0.0745 | -0.123 | 0.571 | 0.224 | 0.334 | 1.29 | 0.234 | 0.275 |
| COC(=O)c1c(CC[C@@H](CO)NC(=O)Nc2ncn[nH]2)oc(C(=O)Cc2ccccc2)c1C(=O)OC | 0.693 | 0.0922 | 0.506 | 0.0262 | -0.828 | -0.243 | 0.158 | -0.0144 | -0.0045 | 0.924 | -0.145 | 1 (inactive) | 0.158 | -0.12 | 0.768 | 3.22 | 0.705 | 0.885 | 1.08 | 1.16 |
| C/C=C/[C@H](CCn1cc([C@H](O)c2ccccc2)nn1)[Si](C)(C)c1ccc(OC)cc1 | -0.0636 | -1.78 | -0.915 | -1.41 | -1.41 | -0.233 | -0.0769 | -0.272 | -0.66 | -0.977 | -0.7 | -0.0164 (inactive) | -0.359 | -0.181 | 0.017 | -0.092 | 0.612 | -0.971 | -0.4 | -0.971 |
| C=CCC(OC(C)=O)[C@@H]1[C@@H](N(Cc2cc3ccccc3o2)C(=O)c2cccc3ccccc23)c2cc(OCCCO)ccc2N1C(=O)Cc1ccc2ccccc2c1 (stereo not given in full) | 0.0073 | -0.751 | -0.31 | 0.191 | 0.223 | -0.124 | 0.0711 | -0.366 | -0.089 | 0.474 | 0.398 | 0.182 (inactive) | 0.0496 | -0.0928 | 0.0704 | 0.256 | 0.0592 | -0.301 | 0.16 | 0.106 |
| CC(C)[C@H]1COC(=O)N1C(=O)[C@H]1[C@@H](c2ccccc2)N(c2ccccc2)O[C@@H]1C | 0.359 | -0.383 | 0.729 | 0.35 | -0.434 | -0.1 | -0.206 | 0.0373 | 0.15 | 0.107 | 0.15 | 1.77 (inactive) | 0.0893 | -0.125 | -0.004 | 0.409 | -0.066 | 0.618 | 0.827 | 0.609 |
| COCCOC(=O)N1C(=O)[C@@]2(c3cc(C#Cc4ccc(OC)cc4)ccc31)[C@H](c1ccc(OCCO)cc1)N1[C@H](c3ccccc3)[C@H](c3ccccc3)OC(=O)[C@H]1[C@@H]2C(=O)N1CCc2cc(OC)c(OC)cc2C1 | 1.22 | -0.603 | 0.493 | 0.784 | 0.458 | -0.203 | -0.0824 | -0.0602 | 0.705 | 0.571 | -0.536 | 0.343 (inactive) | 0.0194 | -0.0907 | 0.228 | 0.875 | 0.556 | 1.17 | 0.599 | 0.843 |
| COC(=O)[C@@]1(Cc2ccc(F)cc2)[C@H]2c3cc(C(=O)N(C)C)n(CCCNc4ccc(C(F)(F)F)cc4Cl)c3C[C@H]2CN1C(=O)c1ccccc1 | 1.4 | -2.38 | -0.385 | 2.36 | 1.31 | 0.284 | 0.391 | 1.53 | 1.37 | 1.85 | 1.03 | -0.214 (inactive) | 0.568 | 0.116 | 0.778 | 2.87 | 0.12 | 1.3 | -0.841 | 1.17 |
| O=C(CS)NCCCCCNC(=O)[C@H]1C[C@H]2C(=O)N[C@@H](Cc3ccccc3)C(=O)N2[C@H]1c1cccc(OCCO)c1 | 0.729 | -0.24 | 1.03 | -0.137 | -0.358 | 0.0388 | -0.153 | -0.259 | 1.12 | 0.656 | -1.62 | 0.482 (inactive) | 0.273 | -0.0562 | 0.484 | 1.75 | 0.76 | 1.31 | 1.43 | 1.18 |
| CCOC(=O)C=Cc1cccc(OC)c1O | -0.0381 | 1.61 | -1.23 | 0.155 | -0.551 | -0.122 | -0.212 | -0.344 | -0.0817 | 0.254 | 0.576 | 0.229 (inactive) | -0.426 | -0.14 | -0.288 | 0.0252 | -0.15 | 0.0147 | -1.32 | 0.149 |

Reference: PubChem BioAssay
